For test [1], the target named is BDNF/NT-3 growth factors receptor (Homo sapiens) (UniProt Q16620). To be noted: at 10 µM.
For test [2], the target named is T1, Tyrosine-protein kinase TXK (Homo sapiens) (UniProt P42681).
T1 sequence (whole entry): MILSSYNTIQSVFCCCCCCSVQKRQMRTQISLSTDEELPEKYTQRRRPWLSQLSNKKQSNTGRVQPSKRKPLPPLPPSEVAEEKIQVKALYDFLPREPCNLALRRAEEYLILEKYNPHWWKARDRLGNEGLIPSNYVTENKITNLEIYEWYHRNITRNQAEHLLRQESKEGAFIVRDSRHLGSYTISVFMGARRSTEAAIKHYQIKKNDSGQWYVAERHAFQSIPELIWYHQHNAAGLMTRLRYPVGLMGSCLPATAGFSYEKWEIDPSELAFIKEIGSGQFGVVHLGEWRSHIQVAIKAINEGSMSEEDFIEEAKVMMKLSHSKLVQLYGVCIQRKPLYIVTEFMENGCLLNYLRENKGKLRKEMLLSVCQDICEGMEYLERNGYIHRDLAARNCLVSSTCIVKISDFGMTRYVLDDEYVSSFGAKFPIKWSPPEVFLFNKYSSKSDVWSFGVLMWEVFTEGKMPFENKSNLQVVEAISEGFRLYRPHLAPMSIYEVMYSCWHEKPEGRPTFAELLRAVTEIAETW
To be noted: at 1 µM.

Test [3] deals with T1, Tyrosine-protein kinase TXK (Homo sapiens). To be noted: at 10 µM.
The target of test [4] is T2, Serine/threonine-protein kinase ULK2 (Homo sapiens) (UniProt Q8IYT8).
T2 sequence (whole entry): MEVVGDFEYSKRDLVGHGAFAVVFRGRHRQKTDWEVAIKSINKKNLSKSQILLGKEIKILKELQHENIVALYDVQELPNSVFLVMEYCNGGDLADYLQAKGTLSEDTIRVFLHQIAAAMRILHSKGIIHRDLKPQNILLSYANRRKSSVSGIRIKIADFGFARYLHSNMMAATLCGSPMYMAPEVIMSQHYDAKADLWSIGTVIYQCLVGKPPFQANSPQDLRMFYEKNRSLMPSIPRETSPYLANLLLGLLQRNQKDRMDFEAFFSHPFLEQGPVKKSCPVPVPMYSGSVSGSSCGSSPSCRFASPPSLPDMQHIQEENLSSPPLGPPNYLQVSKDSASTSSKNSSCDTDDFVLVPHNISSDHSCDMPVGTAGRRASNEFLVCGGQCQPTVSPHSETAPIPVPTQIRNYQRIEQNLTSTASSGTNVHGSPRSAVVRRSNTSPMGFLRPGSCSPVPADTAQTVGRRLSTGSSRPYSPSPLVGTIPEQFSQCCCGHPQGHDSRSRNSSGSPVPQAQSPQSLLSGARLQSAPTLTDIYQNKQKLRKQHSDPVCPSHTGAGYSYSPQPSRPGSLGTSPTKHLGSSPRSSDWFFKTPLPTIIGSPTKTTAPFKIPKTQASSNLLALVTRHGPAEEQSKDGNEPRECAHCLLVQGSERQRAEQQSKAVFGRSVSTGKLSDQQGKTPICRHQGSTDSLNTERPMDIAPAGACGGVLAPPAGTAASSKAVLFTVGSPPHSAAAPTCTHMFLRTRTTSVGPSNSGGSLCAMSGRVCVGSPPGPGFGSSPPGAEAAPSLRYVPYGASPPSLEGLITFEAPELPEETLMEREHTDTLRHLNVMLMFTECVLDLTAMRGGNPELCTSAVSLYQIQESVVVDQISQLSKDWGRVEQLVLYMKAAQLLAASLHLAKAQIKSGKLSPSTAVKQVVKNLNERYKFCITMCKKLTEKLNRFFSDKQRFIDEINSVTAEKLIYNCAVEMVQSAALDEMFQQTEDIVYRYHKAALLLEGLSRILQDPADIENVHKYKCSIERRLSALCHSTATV
To be noted: at 1 µM.

The target of test [5] is T2, Serine/threonine-protein kinase ULK2 (Homo sapiens). To be noted: at 10 µM.
Test [6] concerns the target T3, Serine/threonine-protein kinase ULK3 (Homo sapiens) (UniProt Q6PHR2).
T3 sequence (whole entry): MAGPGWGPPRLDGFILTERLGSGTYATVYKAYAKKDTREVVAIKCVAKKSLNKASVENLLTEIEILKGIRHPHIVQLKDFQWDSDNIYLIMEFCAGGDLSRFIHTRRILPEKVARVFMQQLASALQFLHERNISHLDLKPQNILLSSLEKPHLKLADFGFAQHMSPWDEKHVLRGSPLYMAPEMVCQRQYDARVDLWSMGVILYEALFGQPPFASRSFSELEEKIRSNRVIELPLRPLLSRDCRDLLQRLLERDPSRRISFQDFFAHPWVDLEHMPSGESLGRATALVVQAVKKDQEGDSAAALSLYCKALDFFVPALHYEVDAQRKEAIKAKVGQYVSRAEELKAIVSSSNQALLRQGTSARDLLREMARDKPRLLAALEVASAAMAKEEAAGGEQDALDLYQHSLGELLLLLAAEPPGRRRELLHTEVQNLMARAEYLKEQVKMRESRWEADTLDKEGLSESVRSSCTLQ
As to conditions: at 1 µM.

In test [7] the target is T3, Serine/threonine-protein kinase ULK3 (Homo sapiens). As to conditions: at 10 µM.
In test [8] the target is Serine/threonine-protein kinase VRK2 (Homo sapiens) (UniProt Q86Y07). To be noted: at 1 µM.
Sequence of Serine/threonine-protein kinase VRK2 (Homo sapiens) (Q86Y07 whole entry): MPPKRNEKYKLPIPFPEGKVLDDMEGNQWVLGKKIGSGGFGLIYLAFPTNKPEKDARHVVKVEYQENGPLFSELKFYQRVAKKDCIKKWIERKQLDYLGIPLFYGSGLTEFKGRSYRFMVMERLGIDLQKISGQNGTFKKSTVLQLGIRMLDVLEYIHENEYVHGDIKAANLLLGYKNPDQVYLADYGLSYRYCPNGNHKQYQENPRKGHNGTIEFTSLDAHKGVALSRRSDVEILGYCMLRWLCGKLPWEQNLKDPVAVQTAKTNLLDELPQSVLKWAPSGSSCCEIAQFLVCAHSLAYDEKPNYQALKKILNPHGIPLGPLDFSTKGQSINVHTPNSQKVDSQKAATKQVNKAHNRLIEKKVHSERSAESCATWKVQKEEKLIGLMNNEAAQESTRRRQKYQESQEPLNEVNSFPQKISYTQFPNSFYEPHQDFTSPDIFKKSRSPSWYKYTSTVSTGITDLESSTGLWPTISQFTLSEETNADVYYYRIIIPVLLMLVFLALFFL
Test [9] shares this target. To be noted: at 10 µM.
In test [10] the target is Serine/threonine-protein kinase WNK2 (Homo sapiens) (UniProt Q9Y3S1). To be noted: at 1 µM.
Sequence of Serine/threonine-protein kinase WNK2 (Homo sapiens) (Q9Y3S1 whole entry): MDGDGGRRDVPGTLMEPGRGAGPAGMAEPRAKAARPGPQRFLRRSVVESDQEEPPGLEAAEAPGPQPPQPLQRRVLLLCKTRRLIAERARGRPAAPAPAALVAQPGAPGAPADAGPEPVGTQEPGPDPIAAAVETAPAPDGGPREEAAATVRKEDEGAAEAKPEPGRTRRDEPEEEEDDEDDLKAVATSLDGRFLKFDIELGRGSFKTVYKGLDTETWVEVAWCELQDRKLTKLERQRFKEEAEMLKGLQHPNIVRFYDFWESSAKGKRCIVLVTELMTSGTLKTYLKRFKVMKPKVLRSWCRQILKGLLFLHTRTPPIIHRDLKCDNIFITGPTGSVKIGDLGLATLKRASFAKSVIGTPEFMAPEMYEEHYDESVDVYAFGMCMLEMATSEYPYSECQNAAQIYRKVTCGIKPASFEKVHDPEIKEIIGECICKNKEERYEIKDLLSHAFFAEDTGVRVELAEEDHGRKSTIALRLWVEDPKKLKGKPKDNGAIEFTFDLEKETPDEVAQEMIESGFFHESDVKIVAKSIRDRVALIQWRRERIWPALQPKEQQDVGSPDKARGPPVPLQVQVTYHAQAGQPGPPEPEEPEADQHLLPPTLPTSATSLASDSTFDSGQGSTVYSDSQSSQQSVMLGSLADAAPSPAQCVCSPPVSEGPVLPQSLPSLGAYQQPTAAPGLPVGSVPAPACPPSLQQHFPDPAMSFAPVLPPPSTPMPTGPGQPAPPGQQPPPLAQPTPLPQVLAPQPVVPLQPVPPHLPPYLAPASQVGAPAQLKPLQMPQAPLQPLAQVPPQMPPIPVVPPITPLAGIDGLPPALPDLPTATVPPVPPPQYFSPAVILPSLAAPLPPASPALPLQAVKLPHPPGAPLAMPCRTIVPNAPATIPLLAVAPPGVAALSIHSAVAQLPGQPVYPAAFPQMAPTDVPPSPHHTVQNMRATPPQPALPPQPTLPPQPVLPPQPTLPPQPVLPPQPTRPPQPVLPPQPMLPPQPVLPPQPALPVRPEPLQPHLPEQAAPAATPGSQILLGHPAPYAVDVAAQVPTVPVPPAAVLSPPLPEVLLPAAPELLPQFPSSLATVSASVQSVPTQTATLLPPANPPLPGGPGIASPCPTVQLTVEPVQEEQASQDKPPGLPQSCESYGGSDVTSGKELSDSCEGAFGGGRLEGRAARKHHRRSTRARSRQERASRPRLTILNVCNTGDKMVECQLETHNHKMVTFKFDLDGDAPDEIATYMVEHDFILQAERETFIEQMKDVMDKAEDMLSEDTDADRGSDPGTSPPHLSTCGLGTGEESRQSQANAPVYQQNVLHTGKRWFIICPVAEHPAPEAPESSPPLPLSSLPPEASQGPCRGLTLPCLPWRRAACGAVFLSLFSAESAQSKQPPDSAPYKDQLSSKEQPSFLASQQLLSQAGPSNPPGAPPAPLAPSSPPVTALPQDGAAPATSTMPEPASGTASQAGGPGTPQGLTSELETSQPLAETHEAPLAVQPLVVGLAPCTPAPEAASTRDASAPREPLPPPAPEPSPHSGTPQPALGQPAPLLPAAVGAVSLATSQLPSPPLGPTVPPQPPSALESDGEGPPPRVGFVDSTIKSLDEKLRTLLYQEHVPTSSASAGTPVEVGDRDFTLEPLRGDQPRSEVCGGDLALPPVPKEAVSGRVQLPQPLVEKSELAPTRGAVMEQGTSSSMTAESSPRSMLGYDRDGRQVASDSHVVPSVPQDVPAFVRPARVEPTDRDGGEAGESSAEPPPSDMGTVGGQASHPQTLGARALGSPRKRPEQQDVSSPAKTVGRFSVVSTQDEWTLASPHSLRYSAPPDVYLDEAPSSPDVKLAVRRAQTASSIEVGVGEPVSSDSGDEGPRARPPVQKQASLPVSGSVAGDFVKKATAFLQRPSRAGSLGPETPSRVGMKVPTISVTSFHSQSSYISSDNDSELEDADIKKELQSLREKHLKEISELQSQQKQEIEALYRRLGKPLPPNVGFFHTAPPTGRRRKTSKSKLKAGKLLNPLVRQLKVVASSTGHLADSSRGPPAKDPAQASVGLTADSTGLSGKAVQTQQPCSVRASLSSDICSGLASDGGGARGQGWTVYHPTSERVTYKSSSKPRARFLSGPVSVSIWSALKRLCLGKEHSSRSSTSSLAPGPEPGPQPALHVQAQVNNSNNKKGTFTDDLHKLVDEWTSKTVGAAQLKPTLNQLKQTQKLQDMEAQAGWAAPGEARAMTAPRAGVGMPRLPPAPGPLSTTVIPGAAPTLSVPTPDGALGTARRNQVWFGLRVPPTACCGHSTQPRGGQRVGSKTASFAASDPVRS
For test [11] the target is unchanged. As to conditions: at 10 µM.
The target of test [12] is Serine/threonine-protein kinase WNK3 (Homo sapiens) (UniProt Q9BYP7). As to conditions: at 1 µM.
For test [13] the target is unchanged. To be noted: at 10 µM.
Test [14] concerns the target Tyrosine-protein kinase Yes (Homo sapiens) (UniProt P07947). As to conditions: at 1 µM.
The target is the same in test [15]. As to conditions: at 10 µM.
Test [16] addresses T4, Tyrosine-protein kinase ZAP-70 (Homo sapiens) (UniProt P43403).
T4 sequence (whole entry): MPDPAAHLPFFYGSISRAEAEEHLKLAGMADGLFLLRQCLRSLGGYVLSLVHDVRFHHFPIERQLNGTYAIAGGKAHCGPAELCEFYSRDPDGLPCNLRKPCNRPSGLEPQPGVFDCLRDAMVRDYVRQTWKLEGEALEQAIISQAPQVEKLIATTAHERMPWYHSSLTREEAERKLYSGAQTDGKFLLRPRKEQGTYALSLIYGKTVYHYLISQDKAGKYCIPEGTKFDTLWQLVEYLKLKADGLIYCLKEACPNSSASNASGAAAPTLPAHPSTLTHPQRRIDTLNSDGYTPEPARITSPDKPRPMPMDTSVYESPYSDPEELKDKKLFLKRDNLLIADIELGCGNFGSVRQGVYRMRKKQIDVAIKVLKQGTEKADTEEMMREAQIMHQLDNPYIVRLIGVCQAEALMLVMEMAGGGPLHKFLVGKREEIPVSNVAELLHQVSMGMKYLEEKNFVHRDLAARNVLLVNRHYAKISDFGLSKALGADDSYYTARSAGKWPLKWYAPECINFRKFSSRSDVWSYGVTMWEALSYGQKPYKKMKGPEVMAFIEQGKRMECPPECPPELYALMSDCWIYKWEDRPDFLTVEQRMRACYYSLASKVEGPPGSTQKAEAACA
As to conditions: at 1 µM.

In test [17] the target is Death-associated protein kinase 3 (Homo sapiens) (UniProt O43293). To be noted: at 1 µM.
The target is the same in test [18]. As to conditions: at 10 µM.
In test [19] the target is RAF proto-oncogene serine/threonine-protein kinase (Homo sapiens) (UniProt P04049). As to conditions: at 1 µM.
Sequence of RAF proto-oncogene serine/threonine-protein kinase (Homo sapiens) (P04049 whole entry): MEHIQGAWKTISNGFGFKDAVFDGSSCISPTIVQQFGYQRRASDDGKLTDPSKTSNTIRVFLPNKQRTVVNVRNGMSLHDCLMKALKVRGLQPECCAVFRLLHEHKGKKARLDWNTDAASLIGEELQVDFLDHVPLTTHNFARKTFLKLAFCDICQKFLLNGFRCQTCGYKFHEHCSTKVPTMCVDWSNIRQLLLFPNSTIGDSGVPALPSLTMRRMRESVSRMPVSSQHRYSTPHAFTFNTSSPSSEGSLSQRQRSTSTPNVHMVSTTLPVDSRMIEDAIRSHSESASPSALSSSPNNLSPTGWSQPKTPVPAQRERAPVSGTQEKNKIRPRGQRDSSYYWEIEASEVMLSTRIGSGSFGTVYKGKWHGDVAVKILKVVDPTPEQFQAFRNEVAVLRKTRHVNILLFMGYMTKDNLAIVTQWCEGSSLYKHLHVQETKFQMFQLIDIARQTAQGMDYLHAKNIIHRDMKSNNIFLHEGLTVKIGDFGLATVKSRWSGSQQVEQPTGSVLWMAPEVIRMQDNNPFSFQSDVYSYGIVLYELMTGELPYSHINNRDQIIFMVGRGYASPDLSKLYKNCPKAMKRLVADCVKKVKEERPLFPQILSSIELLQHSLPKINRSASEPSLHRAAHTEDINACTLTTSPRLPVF
Test [20] shares this target. As to conditions: at 10 µM.

Sequence of BDNF/NT-3 growth factors receptor (Homo sapiens) (Q16620 32-822 limits assumed): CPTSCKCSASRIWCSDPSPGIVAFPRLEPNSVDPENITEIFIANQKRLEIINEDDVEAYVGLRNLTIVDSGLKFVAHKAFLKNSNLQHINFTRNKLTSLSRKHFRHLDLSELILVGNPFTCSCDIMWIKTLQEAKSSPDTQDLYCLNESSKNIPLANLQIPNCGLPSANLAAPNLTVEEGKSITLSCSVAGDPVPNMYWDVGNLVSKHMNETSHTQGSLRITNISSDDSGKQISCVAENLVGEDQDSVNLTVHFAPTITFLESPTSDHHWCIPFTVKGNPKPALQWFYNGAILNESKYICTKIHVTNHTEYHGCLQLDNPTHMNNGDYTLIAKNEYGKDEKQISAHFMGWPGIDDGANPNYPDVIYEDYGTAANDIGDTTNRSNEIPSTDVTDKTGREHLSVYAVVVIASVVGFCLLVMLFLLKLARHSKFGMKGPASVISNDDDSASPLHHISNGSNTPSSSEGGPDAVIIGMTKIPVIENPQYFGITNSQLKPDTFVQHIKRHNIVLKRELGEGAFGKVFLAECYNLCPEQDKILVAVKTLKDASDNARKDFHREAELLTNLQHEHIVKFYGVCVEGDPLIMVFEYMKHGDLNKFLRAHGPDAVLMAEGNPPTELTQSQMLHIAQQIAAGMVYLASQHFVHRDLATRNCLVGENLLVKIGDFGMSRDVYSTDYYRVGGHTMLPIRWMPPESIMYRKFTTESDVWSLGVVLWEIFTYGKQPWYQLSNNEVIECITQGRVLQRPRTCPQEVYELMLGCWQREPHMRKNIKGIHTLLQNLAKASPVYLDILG
Sequence of Tyrosine-protein kinase Yes (Homo sapiens) (P07947 2-543 limits assumed): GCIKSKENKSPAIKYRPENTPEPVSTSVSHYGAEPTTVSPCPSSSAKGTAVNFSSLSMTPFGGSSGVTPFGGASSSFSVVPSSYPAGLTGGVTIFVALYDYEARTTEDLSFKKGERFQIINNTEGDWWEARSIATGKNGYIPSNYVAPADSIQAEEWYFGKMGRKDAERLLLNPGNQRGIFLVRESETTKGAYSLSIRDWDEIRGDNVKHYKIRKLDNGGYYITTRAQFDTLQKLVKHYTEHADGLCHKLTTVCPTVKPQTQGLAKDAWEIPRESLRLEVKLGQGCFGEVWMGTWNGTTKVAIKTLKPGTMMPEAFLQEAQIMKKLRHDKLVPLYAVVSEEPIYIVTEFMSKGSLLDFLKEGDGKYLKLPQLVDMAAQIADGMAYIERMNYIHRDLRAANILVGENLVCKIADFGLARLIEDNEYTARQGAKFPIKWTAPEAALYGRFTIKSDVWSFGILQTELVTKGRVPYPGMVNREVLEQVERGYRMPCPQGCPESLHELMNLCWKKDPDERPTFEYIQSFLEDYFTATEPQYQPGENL

As usually defined, the residual activity is the signal under treatment as a percentage of the control signal. Turning to `CO[C@H]1[C@@H](OC)C[C@H](C)[C@@H](OC)C2=CC(=O)C=C(NC(=O)/C(C)=C/C=C/[C@H](OC)[C@@H](OC(N)=O)/C(C)=C/[C@@H]1C)C2=O`, the residual activity was 99% in [1]; 89% in [2]; 103% in test [3]; 100% in test [4]; 95% in test [5]; 88% in test [6]. Also, the residual activity was 92% in test [7]; 108% (inactive) in test [8]; 96% in test [9]; 100% (inactive) in [10]; 90% in test [11]; 112% (inactive) in test [12]. Moreover, the residual activity in [13] was 106%; in [14] it was 101%; in test [15], 90%; in [16], 98%; in [17], 108%; in test [18], 96%. Besides, the residual activity is 93% in test [19] and 85% in test [20].
For the molecule `Oc1ccc(-c2nc(-c3ccc(F)cc3)c(-c3ccncc3)[nH]2)cc1`, the residual activity in test [1] amounted to 61%; in [2], 78%; in test [3], 43%; in test [4] it was 112%; in test [5], 104%; in test [6], 102%. In addition, the residual activity in test [7] is 95%; in test [8], 117% (inactive); in test [9], 86%; in [10], 118% (inactive); in test [11], 84%; in [12], 109% (inactive). For the same molecule, the residual activity in test [13] was 75%; in [14], 105%; in [15] it was 34%; in [16], 117%; in test [17] it was 121%; in test [18], 101%. Besides, in test [19], the residual activity was determined as 14%.
Turning to `Nc1ccc2ncnc(NCCc3ccc(Oc4ccccc4)cc3)c2c1`, the residual activity was 58% in test [1]; 80% in test [2]; 61% in [3]; 121% in [4]; 108% in [5]; 103% in [6]. The residual activity in test [7] was 87%; in test [8], 106% (inactive); in [9], 95%; in [10], 110% (inactive); in test [11] it was 82%; in test [12] it was 102% (inactive). For the same molecule, the residual activity in test [13] is 87%; in [14], 63%; in [15], 33%; in test [16] it was 109%; in [17], 111%; in test [18], 111%. Also, the results for the residual activity in test [19] and in test [20] were 82% and 77%, respectively.
As for `COc1cc2ncnc(Nc3ccc(Oc4ccccc4)cc3)c2cc1OC`, the residual activity turned out to be 147% in test [1]; 56% in test [2]; 34% in [3]; 109% in test [4]; 95% in test [5]; 96% in test [6]. For the same molecule, the residual activity in test [7] is 79%; in test [8] it was 99% (inactive); in [9] it was 73%; in test [10], 92% (inactive); in [11], 41%; in [12], 88% (inactive). For the same molecule, the residual activity in test [13] was 49%; in test [14], 9%; in [15], 4%; in test [16] it was 114%; in [17] it was 103%; in test [18] it was 117%.
As to `CC(C)n1cnc2c(NCc3ccccc3)nc(NCCCO)nc21`, the residual activity in [1] was 98%; in test [2], 75%; in test [3] it was 74%; in test [4], 106%; in test [5], 101%; in test [6], 95%. Further, the residual activity in [7] was 90%; in test [8] it was 95% (inactive); in [9] it was 69%; in [10], 98% (inactive); in test [11], 89%; in [12] it was 105% (inactive). In addition, the residual activity in test [13] was found to be 92%; in test [14], 108%; in test [15], 88%; in test [16] it was 114%; in test [17], 87%; in [18], 97%. Further, the residual activity in test [19] turned out to be 85%; in test [20], 78%.
Regarding `CN(C)c1ccc(/C=C2\C(=O)Nc3ccccc32)cc1`, the residual activity in [1] came to 5%; in [2] it was 108%; in test [3] it was 69%; in test [4], 107%; in [5], 70%; in test [6], 100%. Also, the residual activity was 49% in test [7]; 113% (inactive) in [8]; 87% in test [9]; 110% (inactive) in test [10]; 76% in test [11]; 117% (inactive) in test [12]. For the same molecule, the residual activity in test [13] was 90%; in [14], 98%; in test [15] it was 64%; in test [16], 121%; in test [17], 108%; in [18], 97%. The residual activity in test [19] amounted to 94%; in test [20] it was 85%.

The values above are taken from ChEMBL document CHEMBL2218924, “A broad activity screen in support of a chemogenomic map for kinase signalling research and drug discovery” (Biochem J, 2013).
